Results filed as inconclusive are left out. Active and inactive are the calls of the source. Unless noted, calls follow the shape of the dose curve; as a rule, active = well fitted curve in the direction sought with a large enough effect; inconclusive = small, poorly fitted or top-dose-only effect, or another doubt; inactive = no such curve, though single readings can be large; an effect the other way counts as inactive or inconclusive.
Experiments:
[1] = Cell Viability - MRC5 (AID 434; calls by dose curve;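 also: potency is read from the fitted curve at half-maximal effect; cells exposed to compound for 40 hours at 37 °C; potency reflects cytotoxicity seen as loss of intracellular ATP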); conditions: MRC5 lung fibroblast viability, qHTS
In short: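 ATP luminescence read-out (CellTiter-Glo, 20 min RT) after 40 hr, 37 °C compound exposure of 1500 MRC5 cells/well. Data normalized to DMSO (basal) and 100 uM tamoxifen (100% inhibition); AC50 from standard Hill equation.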

[2] = Cell Viability - HUV-EC-C (AID 542); conditions: HUV-EC-C endothelial cell viability, qHTS; series mostly up to 92.2 µM;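 also: cells exposed to compound for 40 hours; % is scaled to controls: 0 for no effect and ±100 for the full control effect; nearly all actives have a fitted effect of over 35% in size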
In short: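 Cells were seeded at 1000 per well and incubated 5 hr at 37 °C before compound addition. After 40 hr at 37 °C, CellTiter-Glo reagent was added for 20 min and luminescence read. AC50 values came from Hill-equation modelling.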

[3] = Cellular Toxicity (caspase-3) HepG2 (AID 654); conditions: HepG2 caspase-3 activation, luminescence; series mostly up to 92.2 µM;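 also: cells exposed to compound for 16 hours before reading; 0% = DMSO alone and 100% = caspase signal from 100 µM tamoxifen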
In short: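 Caspase 3/7 activation in HepG2 is measured as rising luminescence after a 16 hr treatment at 37 °C. Values are scaled between DMSO basal and 100 uM tamoxifen, and AC50 is fitted with the Hill equation.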

[4] = Cellular Toxicity (caspase-3) HUV-EC-C (AID 656); conditions: HUV-EC-C cells, caspase-3 activation (apoptosis); series mostly up to 92.2 µM
In short: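 Read-out: luminescence proportional to caspase 3/7 activity, measured 20 min after adding Caspase-Glo 3/7 reagent. Cells (HUV-EC-C) had received compound for 16 hr at 37°C. Increases relative to DMSO and 100 uM tamoxifen gave concentration-response AC50 values.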

[5] = Cellular Toxicity (caspase-3) MRC-5 (AID 659); conditions: MRC-5 cells, luminescence, normalized: DMSO 0%, 10 µM staurosporine 100%; series mostly up to 91.7 µM
In short: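 MRC-5 fibroblasts, 1500/well; 16 h cpd, 37 °C; Caspase-Glo 3/7, 1 h RT; lumi read. Norm: DMSO = 0%, 10 uM staurosporine = 100%. Hill-fit AC50 from qHTS conc-response.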

[6] = Cellular Toxicity (caspase-3) SK-N-SH (AID 661); conditions: SK-N-SH caspase-3 activation, qHTS, DMSO as zero, staurosporine as full; series mostly up to 91.7 µM
In short: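 Cells were seeded and incubated 5 hr at 37 °C, dosed with compound over a concentration range for 16 hr, then given Caspase-Glo 3/7 reagent for 1 hr at room temperature before luminescence reading.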

[7] = Cellular Toxicity (caspase-3) Hek293 (AID 664); conditions: HEK293 caspase-3 activation, DMSO = 0%, 100 µM tamoxifen = 100%; at 92.2 µM (top of the series);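 also: cells exposed to compound for 16 h at 37 °C before readout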
In short: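 qHTS, HEK293 (human embryonic kidney), 16 h cpd exposure in complete medium. Caspase-3/7 activation = luminescence increase; normalized to DMSO/100 uM tamoxifen; Hill-fit AC50.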

[8] = Cellular Toxicity (caspase-3) N2a (AID 665); conditions: N2a cells, luminescence, normalized: DMSO 0%, 10 µM staurosporine 100%; series mostly up to 92.2 µM;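 also: compound exposure lasted 16 h at 37 °C before readout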
In short: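 Caspase-3/7 activation, measured as increased luminescence from aminoluciferin release, is quantified in mouse N2a cells exposed to compounds for 16 h. Values are normalized to DMSO and 10 uM staurosporine, with AC50 derived by Hill modelling.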

[9] = Cellular Toxicity (caspase-3) Renal Proximal Tubule (AID 667); conditions: renal proximal tubule cells, primary cells freshly taken from rat; Potency: caspase-3 activation; series mostly up to 91.7 µM;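 also: cells exposed to compound for 16 hours at 37 °C before detection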
In short: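 In qHTS format, rat primary proximal tubule cells seeded at 1000 per well are exposed to compounds for 16 hours at 37 °C. An increase in Caspase-Glo 3/7 luminescence indicates caspase activation.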

[10] = MultiTox-Fluor Cytotoxicity Assay - LYMP1-001 - Dead Cells (AID 946); conditions: LYMP1-001 lymphoblastoid cells, dead-cell protease fluorescence; series mostly up to 92.2 µM;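 also: 0% = DMSO and 100% = tetraoctylammonium bromide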
In short: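 LYMP1-001 lymphoblastoid cells (2500/well) treated 16 h at 37 C. Dead-cell protease cleavage of bis-AAF-R110 read at Ex/Em 485/520. Normalized to DMSO and 15 uM tetraoctylammonium bromide; AC50 from Hill fits.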

[11] = MultiTox-Fluor Cytotoxicity Assay - LYMP1-003 - Dead Cells (AID 961); conditions: LYMP1-003 lymphoblastoid cells, dead-cell protease fluorescence; series mostly up to 92.2 µM;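 also: 0% = DMSO and 100% = tetraoctylammonium bromide; nearly all actives have a fitted effect of over 70% in size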
In short: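 LYMP1-003 human lymphoblastoid cells (2500/well) exposed to compound 16 h at 37 C in complete medium; dead-cell protease read with bis-AAF-R110 fluorescence (Ex/Em 485/520) after 60 min at room temperature. Normalized to DMSO and 15 uM tetraoctylammonium bromide; AC50 from Hill fit.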

[12] = MultiTox-Fluor Cytotoxicity Assay - LYMP1-003 - Live Cells (AID 962); conditions: LYMP1-003 lymphoblastoid cells, MultiTox-Fluor live-cell protease fluorescence; series mostly up to 92.2 µM;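 also: 0% = DMSO only and full loss = 92 µM tetraoctylammonium bromide; cytotoxic hits lower the live-cell protease signal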
In short: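 Acute cytotoxicity is scored as a drop in live-cell protease activity in human lymphoblastoid LYMP1-003 cells after 16 hr compound exposure at 37 C. AC50 values come from Hill-equation modelling of concentration-response data.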

[13] = Cell Viability - LYMP1-003 - Assay at 24 hr (AID 963); conditions: LYMP1-003 lymphoblastoid cell viability; series mostly up to 92.2 µM;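 also: plate controls were DMSO only for no effect and tetraoctylammonium bromide positive control for full effect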
In short: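 Cytotoxicity is scored as a concentration-dependent fall in ATP-linked luciferase signal in human lymphoblastoid LYMP1-003 cells treated 24 hr at 37 C in complete culture medium.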

[14] = Cell Viability - LYMP1-002 - Assay at 24 hr (AID 993); conditions: LYMP1-002 lymphoblastoid cells viability; series mostly up to 92.2 µM; also: % is scaled to controls: 0 for no effect and ±100 for the full control effect
In short: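 Acute toxicity is measured as concentration-dependent loss of cellular ATP in a human lymphoblastoid line (Coriell LYMP1-002) after 24 h treatment in complete medium. ATP is quantified by luciferase luminescence and AC50 derived by Hill modelling.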

[15] = qHTS Assay for Identification of Small Molecule Inducers of Hypoxia Response (AID 2120; active = well fitted curve in the direction sought with a large enough effect in the signal ratio, with a control signal flat, not every such curve was filed as active; the % refers to the signal ratio; also: 0% is about no effect); conditions: hypoxia response reporter cells, beta-lactamase ratio readout; series mostly up to 104 µM
In short: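 Cell-based qHTS for reporter induction: hypoxia response element controlled beta-lactamase in ME-180 cells. Compounds incubated 17 h at 37 degrees C; activity from blue/green (460/530 nm) ratio, inducers ranked by AC50.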

[16] = target: Peroxisome proliferator-activated receptor alpha (Homo sapiens) (UniProt Q07869); assay: qHTS assay for small molecule agonists of the peroxisome proliferator-activated receptor alpha (PPARalpha) signaling pathway (AID 651778); conditions: PathHunter PPARalpha complementation, chemiluminescence, 6 h; max response: hits give high values; also: % of control where 0% means no effect
Chain of Peroxisome proliferator-activated receptor alpha (Homo sapiens) (Q07869 whole entry, looked up, the tested form may be a part): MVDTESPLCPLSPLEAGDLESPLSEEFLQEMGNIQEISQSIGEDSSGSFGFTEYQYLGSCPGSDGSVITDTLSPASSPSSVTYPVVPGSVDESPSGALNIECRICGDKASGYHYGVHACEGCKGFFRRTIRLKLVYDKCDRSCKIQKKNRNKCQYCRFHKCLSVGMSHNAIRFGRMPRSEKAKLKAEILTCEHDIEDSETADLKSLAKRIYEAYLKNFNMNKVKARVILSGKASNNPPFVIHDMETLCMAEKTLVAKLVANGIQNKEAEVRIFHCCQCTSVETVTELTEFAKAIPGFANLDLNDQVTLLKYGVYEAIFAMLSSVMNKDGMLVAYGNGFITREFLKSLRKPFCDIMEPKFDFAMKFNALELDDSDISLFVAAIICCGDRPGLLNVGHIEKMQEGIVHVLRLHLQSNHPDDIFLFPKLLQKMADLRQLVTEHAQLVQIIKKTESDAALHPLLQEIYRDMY
In short: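 Enzyme-fragment complementation assay in which ligand-bound PPARalpha translocates and forms an active enzyme that generates chemiluminescence. Cells were plated overnight, exposed to compound for 6 hr at 37 C, and then given detection reagent for 60 min at room temperature.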

[17] = qHTS assay for small molecule agonists of the antioxidant response element (ARE) signaling pathway measured by Nrf2-dependant transcriptional activity - cell viability counter screen (AID 720653; active = well fitted curve in the direction sought with a large enough effect in the repeat runs; an effect the other way counts as inactive or inconclusive; also: % is scaled to controls: 0 for no effect and ±100 for the full control effect); conditions: ARE-bla HepG2 viability, CellTiter-Glo ATP luminescence, 16 h; max response: hits give low values
In short: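 ARE-bla HepG2 cells treated with compounds for 16 h at 37C; this counter screen measures viability as intracellular ATP by CellTiter-Glo luminescence after 30 min at room temperature.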

[18] = qHTS assay for cell viability of HEK293 cells (AID 743288); conditions: ATP luminescence (CellTiter-Glo), 18 h; max response: hits give low values; also: % is scaled to controls: 0 for no effect and ±100 for the full control effect; nearly all actives have a fitted effect of over 50% in size
In short: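 Quantitative high-throughput screen: compounds were pinned onto parental HEK293 cells (2,000 per well) after a minimum 5 h settling at 37 C, incubated 18 h at 37 C, and intracellular ATP measured by luciferase luminescence.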

[19] = qHTS assay for cell viability of the p53RE-bla HCT-116 cell line (AID 743292); conditions: p53RE-bla HCT-116 viability, ATP luminescence, 16 h; series mostly up to 95 µM; also: % is scaled to controls: 0 for no effect and ±100 for the full control effect; nearly all actives have a fitted effect of over 55% in size
In short: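 ATP-based luminescence, 16 h compound exposure at 37 C, p53RE-bla HCT-116 cells at 4,000/well.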

[20] = Cellular Toxicity (caspase-3) NIH 3T3 (AID 666); conditions: NIH 3T3 caspase-3 activation, apoptosis/toxicity, 0% DMSO, 100% is 100 µM tamoxifen; series mostly up to 92.2 µM;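 also: caspase signal read after 16 h compound exposure; 0% = DMSO basal and 100% = 100 µM tamoxifen stimulation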
In short: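 Cells were plated at 1000 per well and incubated 5 hr at 37°C, then compound was added for 16 hr. Caspase-Glo 3/7 reagent followed for 20 min at room temperature before luminescence was read.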

CC(/C=C/C=C(C)/C=C/C(=O)O)=C\C=C\C=C(C)\C=C\C=C(C)\C=C\C(=O)O
inactive: Potency [1] > 92 µM | Potency [2] | Potency [3] | Potency [4] | outcome [5] | outcome [6] | caspase-3 activation [7] -7.2% | outcome [8] | Potency [9] | Potency [10] | Potency [11] | Potency [12] | Potency [13] | Potency [14] | Potency [15] | max response [16] -2.62% | max response [17] -1.24% | max response [18] -0.748% | Potency [19]

Nc1cnn([C@@H]2O[C@H](CO)[C@@H](O)[C@H]2O)c(=O)n1
inactive: Potency [1] > 92 µM | Potency [2] | Potency [3] | Potency [4] | outcome [5] | outcome [6] | caspase-3 activation [7] -2.69% | outcome [8] | outcome [20] | Potency [9] | Potency [10] | Potency [11] | Potency [12] | Potency [13] | Potency [14] | Potency [15] | max response [16] -1.23% | max response [17] 20.2% | max response [18] 3.95% | Potency [19]

Cc1cc2nc(N)sc2cc1C
inactive: Potency [1] > 92 µM | Potency [3] | Potency [4] | outcome [5] | outcome [6] | caspase-3 activation [7] -7.89% | outcome [8] | Potency [10] | Potency [11] | Potency [12] | Potency [13] | Potency [14] | Potency [15] | max response [16] -4.39% | max response [17] -19.7% | max response [18] -12.3% | Potency [19]

Brc1ccc(-c2ccccc2)cc1
inactive: Potency [1] > 92 µM | Potency [2] | Potency [3] | Potency [4] | outcome [5] | outcome [6] | caspase-3 activation [7] -0.717% | outcome [8] | outcome [20] | Potency [9] | Potency [10] | Potency [11] | Potency [12] | Potency [13] | Potency [14] | Potency [15] | max response [16] -2.37% | max response [17] -10.1% | Potency [19]

From PubChem BioAssay (NCATS)
